Activity calls are given as the source filed them. Rule for the calls: active = hit-call score of the fitted dose curve at least 0.9, where 1 is the maximum; inactive = score below 0.9.
Legend:
[1] = ATG_GRE_CIS: Attagene CIS-FACTORIAL HepG2 Assay for human Glucocorticoid Response Elements (GRE) (AID 2282947); conditions: HepG2 GRE cis-reporter, Attagene multiplex mRNA; actives raise or lower the signal
Method in brief: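 Assay uses human hepatoma HepG2 cells transfected with cis-promoter reporter units, exposed 24 h. mRNA from reporters detected by RT-PCR plus capillary electrophoresis; DMSO serves as negative control and baseline.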

[2] = ATG_ISRE_CIS: Attagene CIS-FACTORIAL HepG2 Assay for human Interferon Regulatory Factor 1 (IRF1) binding to an Interferon-Stimulated Response Element (ISRE) (AID 2282948); conditions: HepG2 ISRE cis-reporter (Attagene), mRNA transcription readout; actives raise or lower the signal
Method in brief: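 Cell-based cis-reporter assay; HepG2; 24 h exposure; reporter mRNA by RT-PCR plus capillary electrophoresis fluorescence; activity in either direction scored relative to DMSO.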

[3] = ATG_M_32_CIS: Attagene CIS-FACTORIAL HepG2 Assay for M32 Transcription Factor (Internal Marker) (AID 2282949); conditions: HepG2 Attagene cis-factorial M32 reporter, mRNA; actives raise or lower the signal;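 note: background control marker of the multiplexed CIS panel rather than a real target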
Method in brief: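 Internal background marker read-out: RT-PCR/capillary electrophoresis fluorescence of reporter transcripts from transiently transfected HepG2 cells after 24 h chemical exposure. Activity fitted bidirectionally relative to DMSO negative control.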

[4] = ATG_M_06_CIS: Attagene CIS-FACTORIAL HepG2 Assay for M06 Transcription Factor (Internal Marker) (AID 2282950); conditions: HepG2 Attagene CIS-FACTORIAL M06 internal marker reporter; actives raise or lower the signal
Method in brief: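 HepG2 cells transiently transfected with cis-regulated multiple reporter transcription units were exposed to chemical for 24 h; reporter mRNA was quantified by RT-PCR, 6-FAM primer labelling, HpaI digestion and capillary electrophoresis, fitted bidirectionally against DMSO.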

[5] = biological target: Hypoxia-inducible factor 1-alpha (Homo sapiens) (UniProt Q16665); assay: ATG_HIF1a_CIS: Attagene CIS-FACTORIAL HepG2 Assay for human Hypoxia Inducible Factor 1 (HIF1A) (AID 2282951); conditions: HepG2 Attagene cis-factorial HIF1a reporter transcription; actives raise or lower the signal
Chain of Hypoxia-inducible factor 1-alpha (Homo sapiens) (Q16665 whole entry, looked up): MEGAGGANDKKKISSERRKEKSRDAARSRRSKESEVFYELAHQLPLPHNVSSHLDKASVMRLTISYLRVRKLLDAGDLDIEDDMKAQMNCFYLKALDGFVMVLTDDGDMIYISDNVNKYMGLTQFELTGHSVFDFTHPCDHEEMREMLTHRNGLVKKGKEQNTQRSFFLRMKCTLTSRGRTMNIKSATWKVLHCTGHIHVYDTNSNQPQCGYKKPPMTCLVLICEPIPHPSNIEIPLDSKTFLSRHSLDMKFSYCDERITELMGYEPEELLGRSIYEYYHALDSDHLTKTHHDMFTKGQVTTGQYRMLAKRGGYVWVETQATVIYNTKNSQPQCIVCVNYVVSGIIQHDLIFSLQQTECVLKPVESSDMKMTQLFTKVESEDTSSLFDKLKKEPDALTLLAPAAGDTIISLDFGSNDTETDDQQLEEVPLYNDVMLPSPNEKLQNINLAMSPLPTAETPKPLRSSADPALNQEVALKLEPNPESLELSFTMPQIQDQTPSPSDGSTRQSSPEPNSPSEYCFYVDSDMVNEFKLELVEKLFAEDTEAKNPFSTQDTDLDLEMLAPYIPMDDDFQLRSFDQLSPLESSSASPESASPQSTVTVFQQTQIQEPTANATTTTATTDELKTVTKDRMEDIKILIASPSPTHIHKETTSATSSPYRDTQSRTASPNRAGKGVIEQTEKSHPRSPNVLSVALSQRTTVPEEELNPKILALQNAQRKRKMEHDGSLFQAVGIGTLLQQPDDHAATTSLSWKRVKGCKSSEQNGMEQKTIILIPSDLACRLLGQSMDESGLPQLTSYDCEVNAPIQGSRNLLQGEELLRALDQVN
Method in brief: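 HepG2, transient cis-reporter library, 24 h dosing. RNA → RT (oligo dT) → PCR → 6-FAM primer extension → HpaI → CE. Bidirectional curve fit vs DMSO.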

[6] = biological target: Hepatocyte nuclear factor 6 (Homo sapiens) (UniProt Q9UBC0); assay: ATG_HNF6_CIS: Attagene CIS-FACTORIAL HepG2 Assay for human Hepatocyte Nuclear Factor 6 (HNF6) (AID 2282952); conditions: HepG2 Attagene cis-factorial HNF6 reporter transcription; actives raise or lower the signal
Chain of Hepatocyte nuclear factor 6 (Homo sapiens) (Q9UBC0 whole entry, looked up): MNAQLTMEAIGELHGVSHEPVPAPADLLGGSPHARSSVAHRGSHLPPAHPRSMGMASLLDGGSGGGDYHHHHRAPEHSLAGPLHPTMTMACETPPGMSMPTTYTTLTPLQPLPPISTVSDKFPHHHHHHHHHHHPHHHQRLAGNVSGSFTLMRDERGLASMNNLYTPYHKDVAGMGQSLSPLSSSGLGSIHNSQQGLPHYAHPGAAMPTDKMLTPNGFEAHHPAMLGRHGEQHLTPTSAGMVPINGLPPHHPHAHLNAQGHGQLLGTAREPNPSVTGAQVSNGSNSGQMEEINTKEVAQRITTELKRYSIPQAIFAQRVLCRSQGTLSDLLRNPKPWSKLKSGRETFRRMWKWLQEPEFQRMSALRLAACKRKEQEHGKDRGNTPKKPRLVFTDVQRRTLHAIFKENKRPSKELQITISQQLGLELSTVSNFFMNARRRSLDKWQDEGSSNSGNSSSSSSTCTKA
Method in brief: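 HepG2 cells transiently transfected with cis-element-driven multiple reporter transcription units, dosed 24 h; reporter mRNA quantified by RT-PCR, FAM primer extension, HpaI digestion and capillary electrophoresis; bidirectional fit versus DMSO baseline.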

[7] = biological target: Heat shock factor protein 1 (Homo sapiens) (UniProt Q00613); assay: ATG_HSE_CIS: Attagene CIS-FACTORIAL HepG2 Assay for human Heat Shock Transcription Factor 1 (HSE) (AID 2282953); conditions: HepG2 HSE cis-reporter, Attagene RNA transcription; actives raise or lower the signal
Chain of Heat shock factor protein 1 (Homo sapiens) (Q00613 whole entry, looked up): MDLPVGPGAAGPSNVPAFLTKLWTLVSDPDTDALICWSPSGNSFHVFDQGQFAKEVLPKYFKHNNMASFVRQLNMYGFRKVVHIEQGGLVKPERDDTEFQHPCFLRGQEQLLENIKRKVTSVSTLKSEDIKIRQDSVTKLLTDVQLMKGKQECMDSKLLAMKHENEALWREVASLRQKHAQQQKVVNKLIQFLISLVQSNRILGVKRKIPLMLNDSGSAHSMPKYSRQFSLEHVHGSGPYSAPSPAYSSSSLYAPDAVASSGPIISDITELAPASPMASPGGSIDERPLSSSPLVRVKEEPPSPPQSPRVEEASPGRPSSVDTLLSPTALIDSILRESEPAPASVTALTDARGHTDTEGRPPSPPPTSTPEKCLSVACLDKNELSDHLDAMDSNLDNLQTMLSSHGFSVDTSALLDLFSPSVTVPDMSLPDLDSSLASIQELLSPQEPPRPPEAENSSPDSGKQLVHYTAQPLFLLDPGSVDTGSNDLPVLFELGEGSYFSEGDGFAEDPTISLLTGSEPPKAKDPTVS
Method in brief: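 HepG2 cells transiently transfected with multiple reporter transcription units under cis-regulatory promoter control, measuring endogenous transcription factor activity. After 24 h chemical exposure, reporter mRNA quantified by RT-PCR, fluorescent labelling, HpaI digestion and capillary electrophoresis; bidirectional fit versus DMSO.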

[8] = ATG_MRE_CIS: Attagene CIS-FACTORIAL HepG2 Assay for human Metal Responsive Element (MRE) (AID 2282954); conditions: HepG2 MRE cis-reporter transcription, Attagene multiplex; actives raise or lower the signal
Method in brief: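 After a 24 h chemical exposure, transiently transfected HepG2 cells yield RNA whose reporter sequences are amplified, FAM-labelled and sized by capillary electrophoresis. Curves are fitted bidirectionally relative to DMSO.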

[9] = ATG_PBREM_CIS: Attagene CIS-FACTORIAL HepG2 Assay for human Phenobarbital-responsive Enhancer Module (PBREM) (AID 2282955); conditions: HepG2 PBREM cis-reporter, Attagene multiplexed transcription; actives raise or lower the signal
Method in brief: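 HepG2, transient MRTU transfection, 24 h dosing; RNA → oligo(dT) RT → PCR → 6-FAM extension → HpaI → CE. Bidirectional fit vs DMSO.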

[10] = biological target: Paired box protein Pax-6 (Homo sapiens) (UniProt P26367); assay: ATG_Pax6_CIS: Attagene CIS-FACTORIAL HepG2 Assay for human Paired Box 6 (PAX6) (AID 2282956); conditions: HepG2 CIS-FACTORIAL PAX6 reporter transcription, RNA readout; actives raise or lower the signal
Chain of Paired box protein Pax-6 (Homo sapiens) (P26367 whole entry, looked up): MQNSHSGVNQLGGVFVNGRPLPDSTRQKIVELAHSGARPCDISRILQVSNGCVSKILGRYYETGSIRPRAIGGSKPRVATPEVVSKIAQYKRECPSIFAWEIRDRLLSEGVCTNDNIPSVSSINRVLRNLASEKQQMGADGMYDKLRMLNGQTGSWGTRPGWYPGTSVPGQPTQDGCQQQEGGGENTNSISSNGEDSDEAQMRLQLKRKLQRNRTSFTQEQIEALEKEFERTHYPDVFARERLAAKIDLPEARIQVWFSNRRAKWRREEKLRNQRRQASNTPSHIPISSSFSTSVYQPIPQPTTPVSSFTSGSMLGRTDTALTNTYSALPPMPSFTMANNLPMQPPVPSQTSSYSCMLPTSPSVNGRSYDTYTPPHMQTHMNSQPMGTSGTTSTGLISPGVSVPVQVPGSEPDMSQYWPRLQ
Method in brief: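 Multiplexed cis-reporter HepG2 system; 24 h treatment; reporter mRNA read by RT-PCR/CE fluorescence; bidirectional fit vs DMSO.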

[11] = ATG_PXRE_CIS: Attagene CIS-FACTORIAL HepG2 Assay for human Pregnane X Receptor Element (PXRE) (AID 2282957); conditions: HepG2 Attagene CIS-FACTORIAL PXRE reporter, mRNA; actives raise or lower the signal
Method in brief: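 HepG2 cells transiently transfected with cis-regulated multiple reporter transcription units; endogenous factor activity measured as reporter mRNA 24 h after dosing. RT-PCR, fluorescent primer extension, HpaI digestion, capillary electrophoresis; bidirectional fit versus DMSO baseline.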

[12] = ATG_PPRE_CIS: Attagene CIS-FACTORIAL HepG2 Assay for human Peroxisome Proliferator-activated Response Element (PPRE) (AID 2282958); conditions: HepG2 PPRE cis-element reporter, Attagene transcription factor profiling; actives raise or lower the signal
Method in brief: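 Transcript-level reporter induction in transfected HepG2 cells after 24 h chemical exposure, quantified by fluorescence from RT-PCR products separated by capillary electrophoresis.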

[13] = ATG_RORE_CIS: Attagene CIS-FACTORIAL HepG2 Assay for human RAR-related Orphan Receptor Element (RORE) (AID 2282959); conditions: HepG2 Attagene cis-factorial RORE reporter, mRNA; actives raise or lower the signal
Method in brief: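 Multiplexed reporter assay measuring mRNA induction from a cis promoter element in transiently transfected HepG2 cells after 24 h treatment. Detection via RT-PCR and capillary electrophoresis fluorescence; DMSO serves as baseline.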

[14] = ATG_Sox_CIS: Attagene CIS-FACTORIAL HepG2 Assay for human SRY-box transcription factor (SOX) (AID 2282960); conditions: HepG2 Attagene cis-factorial SOX reporter, mRNA; actives raise or lower the signal
Method in brief: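 Cells were transfected with reporter constructs under cis-regulatory promoters, then exposed to chemicals for 24 h. Reporter transcripts were quantified by fluorescence after RT-PCR and capillary electrophoresis; activity was fitted in both directions against DMSO.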

[15] = biological target: Transcription factor Sp1 (Homo sapiens) (UniProt P08047); assay: ATG_Sp1_CIS: Attagene CIS-FACTORIAL HepG2 Assay for human Specificity Protein 1 (Sp1) (AID 2282961); conditions: HepG2 Sp1 cis-reporter transcription, actives raise or lower the signal
Chain of Transcription factor Sp1 (Homo sapiens) (P08047 whole entry, looked up): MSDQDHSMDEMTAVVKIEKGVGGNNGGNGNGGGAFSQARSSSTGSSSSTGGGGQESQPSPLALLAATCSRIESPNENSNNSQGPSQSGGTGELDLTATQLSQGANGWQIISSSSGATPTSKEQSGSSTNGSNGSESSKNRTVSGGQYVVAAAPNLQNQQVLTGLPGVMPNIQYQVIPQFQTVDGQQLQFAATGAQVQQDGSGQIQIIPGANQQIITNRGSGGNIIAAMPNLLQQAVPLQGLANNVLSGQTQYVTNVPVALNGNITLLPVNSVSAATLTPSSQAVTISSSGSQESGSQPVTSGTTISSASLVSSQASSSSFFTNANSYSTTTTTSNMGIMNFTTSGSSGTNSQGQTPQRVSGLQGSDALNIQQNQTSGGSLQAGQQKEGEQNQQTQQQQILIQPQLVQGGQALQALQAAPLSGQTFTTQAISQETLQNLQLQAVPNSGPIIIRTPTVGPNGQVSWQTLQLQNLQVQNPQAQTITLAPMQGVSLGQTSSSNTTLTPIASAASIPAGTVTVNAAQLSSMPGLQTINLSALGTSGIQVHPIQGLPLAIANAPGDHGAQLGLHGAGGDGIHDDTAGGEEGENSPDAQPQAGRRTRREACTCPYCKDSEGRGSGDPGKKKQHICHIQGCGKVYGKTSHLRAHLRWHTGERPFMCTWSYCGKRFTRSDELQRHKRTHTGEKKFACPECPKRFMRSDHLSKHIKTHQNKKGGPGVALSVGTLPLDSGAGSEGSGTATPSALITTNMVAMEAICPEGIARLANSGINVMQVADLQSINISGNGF
Method in brief: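 Measures mRNA induction of an Sp1-linked reporter in HepG2 cells 24 h post-dosing. Multiplexed reporters read by RT-PCR and capillary electrophoresis; DMSO serves as negative control and baseline.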

[16] = ATG_SREBP_CIS: Attagene CIS-FACTORIAL HepG2 Assay for human Sterol Regulatory Element Binding (SREBP) (AID 2282962); conditions: HepG2 Attagene cis-factorial SREBP reporter, mRNA; actives raise or lower the signal
Method in brief: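 mRNA induction of transfected cis-promoter reporters in HepG2 cells, 24 h post-dose. Detection: RT-PCR with 6-FAM-labelled products, HpaI digest, capillary electrophoresis. DMSO served as negative control and baseline.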

[17] = biological target: Signal transducer and activator of transcription 3 (Homo sapiens) (UniProt P40763); assay: ATG_STAT3_CIS: Attagene CIS-FACTORIAL HepG2 Assay for human Signal Transducer and Activator of Transcription 3 (STAT3) (AID 2282963); conditions: HepG2, Attagene cis-factorial STAT3 reporter transcription; actives raise or lower the signal
Chain of Signal transducer and activator of transcription 3 (Homo sapiens) (P40763 whole entry, looked up): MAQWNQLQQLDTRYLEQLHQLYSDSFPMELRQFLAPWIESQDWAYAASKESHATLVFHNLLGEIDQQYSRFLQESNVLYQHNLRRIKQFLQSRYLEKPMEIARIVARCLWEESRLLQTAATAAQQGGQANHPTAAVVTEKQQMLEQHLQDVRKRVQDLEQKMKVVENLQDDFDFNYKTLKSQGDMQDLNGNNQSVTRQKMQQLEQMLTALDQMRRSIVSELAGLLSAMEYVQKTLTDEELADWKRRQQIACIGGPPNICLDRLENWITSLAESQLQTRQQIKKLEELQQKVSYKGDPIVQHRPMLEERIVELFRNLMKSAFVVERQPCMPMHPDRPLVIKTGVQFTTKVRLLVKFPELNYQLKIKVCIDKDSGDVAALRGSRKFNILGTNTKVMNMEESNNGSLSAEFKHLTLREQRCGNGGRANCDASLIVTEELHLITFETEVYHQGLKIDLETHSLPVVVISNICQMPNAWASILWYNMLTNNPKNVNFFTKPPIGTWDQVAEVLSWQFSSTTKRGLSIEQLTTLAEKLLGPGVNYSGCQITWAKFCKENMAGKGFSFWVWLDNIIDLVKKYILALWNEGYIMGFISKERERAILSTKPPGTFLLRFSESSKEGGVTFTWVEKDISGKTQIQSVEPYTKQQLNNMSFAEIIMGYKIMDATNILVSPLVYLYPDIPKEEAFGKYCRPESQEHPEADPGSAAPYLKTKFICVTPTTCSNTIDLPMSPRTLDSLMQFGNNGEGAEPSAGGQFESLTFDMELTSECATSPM
Method in brief: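 After a 24 h compound incubation, total RNA from MRTU-transfected HepG2 cells was converted to cDNA and reporter sequences PCR-amplified, labelled and profiled by capillary electrophoresis. Gain and loss of signal were referenced to DMSO.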

[18] = ATG_TA_CIS: Attagene CIS-FACTORIAL HepG2 Assay for human TA Basal Promoter (AID 2282964); conditions: HepG2 Attagene CIS-factorial TA basal promoter reporter; actives raise or lower the signal
Method in brief: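 HepG2 cells transiently transfected with multiplexed cis-promoter reporter units, dosed 24 h. Reporter mRNA measured by RT-PCR, 6-FAM labelling, HpaI digestion and capillary electrophoresis; bidirectional fit versus DMSO baseline, serving as background control.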

[19] = ATG_TCF_b_cat_CIS: Attagene CIS-FACTORIAL HepG2 Assay for human T-Cell-Factor with beta-catenin (TCF/b-cat) (AID 2282965); conditions: HepG2 TCF/beta-catenin cis-reporter transcription, actives raise or lower the signal
Method in brief: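 Measured: reporter mRNA in HepG2 transiently transfected with cis-promoter reporter units, 24 h after chemical addition. Fitting was bidirectional, DMSO as negative control.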

[20] = ATG_TAL_CIS: Attagene CIS-FACTORIAL HepG2 Assay for human TAL Basal Promoter (AID 2282966); conditions: HepG2 Attagene cis-factorial TAL promoter reporter; actives raise or lower the signal;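 note: background control endpoint measuring basal TAL promoter reporter mRNA not a specific factor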
Method in brief: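 HepG2 cells were transiently transfected with promoter-driven multiplexed reporter units and dosed for 24 h. Reporter mRNA was measured by RT-PCR with capillary electrophoresis fluorescence; bidirectional fits used DMSO as baseline, serving as a background control.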

Measured: AC50

ClCc1ccccn1
not listed: [20]
inactive: all other assays above

Clc1nc(Cl)nc(Cl)n1
active: [7] 144 µM | [11] 34.9 µM
inactive: all other assays above

O=c1[nH]c(=O)[nH]c(=O)[nH]1
not listed: [20]
inactive: all other assays above

CCOP(=S)(OCC)Oc1nc(Cl)c(Cl)cc1Cl
active: [2] 27.2 µM | [8] 100 µM | [11] 5.24 µM | [15] 65.3 µM | [16] 68.1 µM
inactive: all other assays above

CCC[CH2][Sn]([Cl])([Cl])[Cl]
inactive: all assays above

COc1cccc(C=O)c1
inactive: all assays above

COc1ccc(C=O)cc1
inactive: all assays above
